# Rows were chosen to be rich in hits. Some 2.2% of all compounds tested hit in one or more screens of this group.
# Mito fusion act – blocks mitochondrial division or promotes mitochondrial fusion; S. cerevisiae fusion-defective mutant growth rescue, CellTiterGlo 48 h; Potency, µM (titrated, usually from 46.1 µM), without a hit: at the top dose growth rescue (activation), most hits filed as activators; 320,000 tested, 0.23% active; also: % of control where 0% means no effect; nearly all actives have a fitted effect of over 45% in size
#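 Growth-rescue viability read-out: after 48 h at the non-permissive 37C in glycerol/ethanol YPEG, yeast mitochondrial fusion mutants are measured by CellTiterGlo luminescence; compounds (23 nl pinned per well) restoring growth score as division inhibitors or fusion activators.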
# aSyn yeast inh – rescues yeast growth from alpha-synuclein toxicity; Yeast expressing alpha-synuclein, growth rescue, BacTiter-Glo, 24 h; 370,000 tested, 0.14% active; Potency, µM (top dose mostly 46.1 µM), without a hit: top-dose growth rescue (activation), actives largely listed as activators; AID 652106; also: % of control where 0% means no effect; nearly all actives have a fitted effect of over 65% in size
#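 Rescue of yeast growth: cells expressing toxic alpha-synuclein, induced in galactose at OD600 0.02, incubated with compound 24 h at 30 C. ATP luminescence quantified growth; inhibitors of toxicity appear as activators.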
# TDP43 rescue – inhibitors of TDP-43 toxicity in yeast | TDP-43 expressing yeast growth rescue, BacTiter-Glo, 24 h | Potency, µM (highest dose often 46.1 µM), for the others: top-dose growth rescue (activation), usual class: activators | 410,000 tested, 1.8% active; also: % of control where 0% means no effect; nearly all actives have a fitted effect of over 50% in size
#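 Growth rescue of TDP-43-toxic yeast measured as ATP luminescence (BacTiter-Glo). Cells grown to mid-log in raffinose, induced in galactose at OD600=0.02, exposed to compound 24 hr at 30 deg C.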
# Abeta yeast res – A-beta toxicity reversal in yeast; 410,000 tested, 0.063% active; Potency, µM (titrated, usually from 46.1 µM), most hits filed as activators; AID 1347071; yeast expressing A-beta42, growth rescue, OD600, 48 h; response scale: 0% DMSO, 100% iron-clioquinol control; also: nearly all actives have a fitted effect of over 55% in size
#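 Yeast growth medium received pinned compounds, then yeast cells expressing toxic A-beta were added; plates incubated at 30 C for 48 hr. Growth read as absorbance at 600 nm, normalized to DMSO and equimolar FeCl3 plus clioquinol controls.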
# FUS yeast rescue – FUS proteinopathy suppression in yeast | 390,000 tested, 0.24% active | S. cerevisiae FUS-expressing, growth rescue, OD600, 24 h | Potency, µM (titrated, usually from 76.6 µM), actives largely listed as activators | AID 1347120;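 also: plate controls were DMSO vehicle for no effect and reference control for full effect; nearly all actives have a fitted effect of over 55% in size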
#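 Yeast expressing FUS under galactose induction, OD 0.005 in 2% galactose medium; compounds in a dilution series, 24 h at 30C. Growth rescue by absorbance at 600 nm; CP55940 positive control, DMSO negative.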
# * = called active by the depositor; i = inactive; ? = inconclusive; / = no result given; [ ] = remark or other dose. Calls follow the shape of the dose curve; as a rule, active = well fitted curve in the direction sought with a large enough effect; inconclusive = small, poorly fitted or top-dose-only effect, or another doubt; inactive = no such curve, though single readings can be large; an effect the other way counts as inactive or inconclusive. Potency is read from the fitted curve at half-maximal effect.
SMILES,Mito fusion act,aSyn yeast inh,TDP43 rescue,Abeta yeast res,FUS yeast rescue
CCCCOC(=O)c1ccc(NS(=O)(=O)c2c(C)nc3scc(C)n3c2=O)cc1,/,/,-15%,i,i
COc1ccc(Nc2oc(COc3ccc(C)cc3)nc2C#N)cc1,12%,/,22µM*,i,i
COc1ccc2c(c1)OC[C@H]1[C@H]2N2C(=O)c3cc(F)ccc3NC(=O)[C@@]2(C)[C@H]1c1ccccc1,/,8%,20µM*,i,i
O=[N+]([O-])c1cccc(-c2cc(-c3cc(Br)ccc3O)[nH]n2)c1,-49%,-7%,13µM*,i,i
COc1ccc2cc(C3=CC(=O)CCC3)ccc2c1,/,1%,?,i,i
CCOc1ccc(C(=O)CCC(=O)Nc2ccccc2C)cc1,0%,8%,?,i,i
Cn1nc(-c2ccc(F)cc2)nc2c(=O)n(C)c(=O)nc1-2,/,-84%,/,/,/
COc1cccc(NC(=O)c2cnsn2)c1,3%,/,13µM*,i,i
CCc1cc(-c2n[nH]c(=S)n2CC)cs1,-9%,2%,?,i,/

# From PubChem
